Data reported in the supplement of paper PMC7411054.

Experiments:
Assay in all cases: phenotypically active (imaging signature differs from DMSO and reproducible) at any of 0.3-9 uM (binary (1 = active, 0 = inactive)); higher = active
Details in all cases: treatment time: 24 h
A549-ACTB-RAB5A = tested on: A549-ACTB-RAB5A
Method in brief: (§1)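 Each of fifteen gene-edited A549, HepG2 and WPMY1 reporter lines, marked with BFP for segmentation and GFP and RFP/FusionRed, was treated in four wells at 0.3, 1, 3 or 9 µM for 24 h prior to live imaging. Normalisation of per-well live-cell features used solvent control wells. Deviation needed ≥3 of 4 wells beyond the 95th percentile of control Euclidean distances, and reproducibility needed a median replicate Pearson correlation above the 95th percentile of non-replicates. Both were required for phenotypic activity.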

A549-CANX-COX4 = tested on: A549-CANX-COX4
Method in brief: as §1

A549-GM130-SQSTM1 = tested on: A549-GM130-SQSTM1
Method in brief: as §1

A549-TP53BP1-CLTA = tested on: A549-TP53BP1-CLTA
Method in brief: as §1

A549-TUBA1B-RELA = tested on: A549-TUBA1B-RELA
Method in brief: as §1

HepG2-ACTB-RAB5A = tested on: HepG2-ACTB-RAB5A
Method in brief: as §1

HepG2-CANX-COX4 = tested on: HepG2-CANX-COX4
Method in brief: as §1

HepG2-GM130-SQSTM1 = tested on: HepG2-GM130-SQSTM1
Method in brief: as §1

HepG2-TP53BP1-CLTA = tested on: HepG2-TP53BP1-CLTA
Method in brief: as §1

HepG2-TUBA1B-RELA = tested on: HepG2-TUBA1B-RELA
Method in brief: as §1

WPMY1-ACTB-RAB5A = tested on: WPMY1-ACTB-RAB5A
Method in brief: as §1

WPMY1-CANX-COX4 = tested on: WPMY1-CANX-COX4
Method in brief: as §1

WPMY1-GM130-SQSTM1 = tested on: WPMY1-GM130-SQSTM1
Method in brief: as §1

WPMY1-TP53BP1-CLTA = tested on: WPMY1-TP53BP1-CLTA
Method in brief: as §1

WPMY1-TUBA1B-RELA = tested on: WPMY1-TUBA1B-RELA
Method in brief: as §1

Measured: phenotypically active

CCN1C(C)(C)CC(Oc2ccc(C(=O)Nc3ccc(NC(=O)Nc4cc(C(C)(C)C)on4)cc3)nc2)CC1(C)C
inactive: A549-ACTB-RAB5A 0 | A549-CANX-COX4 0 | A549-GM130-SQSTM1 0 | A549-TP53BP1-CLTA 0 | A549-TUBA1B-RELA 0 | HepG2-ACTB-RAB5A 0 | HepG2-CANX-COX4 0 | HepG2-GM130-SQSTM1 0 | HepG2-TP53BP1-CLTA 0 | HepG2-TUBA1B-RELA 0 | WPMY1-ACTB-RAB5A 0 | WPMY1-CANX-COX4 0 | WPMY1-GM130-SQSTM1 0 | WPMY1-TP53BP1-CLTA 0 | WPMY1-TUBA1B-RELA 0

CN1[C@@H](CC(=O)c2ccccc2)CCC[C@H]1C[C@H](O)c1ccccc1 [Lobeline alpha (-) hydrochoride]
inactive: A549-ACTB-RAB5A 0 | A549-CANX-COX4 0 | A549-GM130-SQSTM1 0 | A549-TP53BP1-CLTA 0 | A549-TUBA1B-RELA 0 | HepG2-ACTB-RAB5A 0 | HepG2-CANX-COX4 0 | HepG2-GM130-SQSTM1 0 | HepG2-TP53BP1-CLTA 0 | HepG2-TUBA1B-RELA 0 | WPMY1-ACTB-RAB5A 0 | WPMY1-CANX-COX4 0 | WPMY1-GM130-SQSTM1 0 | WPMY1-TP53BP1-CLTA 0 | WPMY1-TUBA1B-RELA 0

CN1C(=O)OC(C)(C)C1=O [trimethadione]
inactive: A549-ACTB-RAB5A 0 | A549-CANX-COX4 0 | A549-GM130-SQSTM1 0 | A549-TP53BP1-CLTA 0 | A549-TUBA1B-RELA 0 | HepG2-ACTB-RAB5A 0 | HepG2-CANX-COX4 0 | HepG2-GM130-SQSTM1 0 | HepG2-TP53BP1-CLTA 0 | HepG2-TUBA1B-RELA 0 | WPMY1-ACTB-RAB5A 0 | WPMY1-CANX-COX4 0 | WPMY1-GM130-SQSTM1 0 | WPMY1-TP53BP1-CLTA 0 | WPMY1-TUBA1B-RELA 0

CC1(C)CCC(C)(C)c2cc(C3(c4ccc(C(=O)O)cc4)OCCO3)ccc21
inactive: A549-ACTB-RAB5A 0 | A549-CANX-COX4 0 | A549-GM130-SQSTM1 0 | A549-TP53BP1-CLTA 0 | A549-TUBA1B-RELA 0 | HepG2-ACTB-RAB5A 0 | HepG2-CANX-COX4 0 | HepG2-GM130-SQSTM1 0 | HepG2-TP53BP1-CLTA 0 | HepG2-TUBA1B-RELA 0 | WPMY1-ACTB-RAB5A 0 | WPMY1-CANX-COX4 0 | WPMY1-GM130-SQSTM1 0 | WPMY1-TP53BP1-CLTA 0 | WPMY1-TUBA1B-RELA 0
